An excerpt weighted towards active compounds, which were near 3.5% of everything screened.
MITF primary: human MITF inhibition, primary screen; O75030; AlphaScreen MITF homodimerization, bead proximity signal; inhibition, % at 2.6 µM; actives 0.91% (n = 650,000); AID 1259374; in the data active = inhibition above about 50%
Target sequence (O75030 whole entry, looked up): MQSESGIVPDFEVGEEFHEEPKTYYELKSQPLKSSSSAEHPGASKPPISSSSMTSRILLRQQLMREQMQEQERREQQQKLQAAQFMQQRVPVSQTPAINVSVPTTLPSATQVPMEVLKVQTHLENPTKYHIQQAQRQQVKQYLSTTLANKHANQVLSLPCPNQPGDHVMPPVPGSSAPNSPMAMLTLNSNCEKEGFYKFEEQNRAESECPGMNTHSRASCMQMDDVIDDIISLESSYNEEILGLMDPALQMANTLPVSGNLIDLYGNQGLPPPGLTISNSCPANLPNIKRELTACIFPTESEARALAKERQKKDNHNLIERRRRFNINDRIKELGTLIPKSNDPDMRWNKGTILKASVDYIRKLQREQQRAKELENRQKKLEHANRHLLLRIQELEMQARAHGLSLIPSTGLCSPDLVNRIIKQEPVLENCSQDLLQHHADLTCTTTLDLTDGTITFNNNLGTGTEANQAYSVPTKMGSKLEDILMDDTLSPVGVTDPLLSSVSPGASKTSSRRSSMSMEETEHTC
GPR151 ag: activates the human receptor GPR151; Q8TDV0; PathHunter beta-arrestin GPR151 cells, luminescence; activation, % at 11.2 µM; actives 1% (n = 650,000); AID 1508602; in the data active = activation above about 4.9%
TEAD-YAP block: TEAD-YAP interaction inhibition; HEK-TIYL cells, TEAD-Gal4/YAP UAS-luciferase luminescence; inhibition, % at 9.12 µM; actives 1.4% (n = 640,000); in the data active = inhibition above about 32%
FBW7 activator: human FBW7 E3 ligase activation, primary screen; AID 1259310; AlphaScreen FBW7–phospho-cyclin E peptide binding, activator screen; normalized activity (activation), % at 26.1 µM; actives 0.13% (n = 650,000); Q969H0; in the data active = normalized activity above about 1.9%;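 note: purified mutant Fbw7 with reduced substrate affinity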
Numbers stand for hits; . = inactive.

SMILES	MITF primary	GPR151 ag	TEAD-YAP block	FBW7 activator
C=C1/C(=C\C=C2/CCCC3(C)[C@@H]([C@H](C)CCCC(C)(C)O)CC[C@@H]23)C[C@@H](O)C[C@@H]1O (some centres undefined)	.	.	37	.
O=C(CCCCCN1C(=O)c2ccccc2C1=O)Nc1ccccc1	.	.	.	.
Cc1occc1C(=O)N/N=C/c1cc(Br)ccc1O	.	.	47	.
COc1ccc2oc(C(=O)c3ccc(Cl)cc3)c(N)c2c1	.	.	.	.
CN(C)c1cc(F)cc(-c2ccnc(Nc3ccc(-n4cnc(N5CCC(O)CC5)n4)cc3)n2)c1	.	.	65.4	.
CC[C@@H]1NC(=O)[C@@H]2C[C@H](NC(=O)OC)CN2C1=O	.	.	.	.
Cc1ccc(NC(=O)COC(=O)[C@H](Cc2ccccc2)NC(=O)c2ccco2)cc1F	.	.	.	.
COC(=O)c1ccc(C2C3(C#N)C(N)=NC(OC)(OC)C23C#N)cc1 (centres undefined)	.	.	.	.
CC(NC(=O)C1CC1)c1nnc2n1CCN(Cc1ccc(-c3ccc(Cl)cc3)o1)CC2 (centres undefined)	.	.	.	.
COc1cc(C)c(CN2CCc3nnc(C(C)NC(=O)C4CCOCC4)n3CC2)cc1C (centres undefined)	.	.	.	.
CCOc1ccc(S(=O)(=O)n2cc(-c3ccc([N+](=O)[O-])cc3)c(N)n2)cc1	.	.	.	.
CCN(CC)CCn1c2ccccc2n2cc(-c3ccc(Br)cc3)nc12	.	.	.	3.6
C/C(=C\c1ccccc1)CN1CCc2nncn2CC1	.	.	.	.
CCOC(=O)C1=C(C)Nc2ncnn2C1c1cc(Br)c(OC)c(OC)c1 (centres undefined)	.	.	50.5	.
O=C(NCc1ccc(F)cc1)c1ccc(CN2CC(=O)N3CSCC3C2=O)cc1 (centres undefined)	.	.	.	.
CCCC(=O)Nc1ccc(Nc2nc(C)cc(N3CCOCC3)n2)cc1	.	.	.	.
COc1ccc(N(/C=C2\Sc3ccccc3C2=O)C(C)=O)cc1	.	.	51	.
CCCCc1ccc(C(=O)Oc2ccc(-c3ccc(CCC)cn3)cc2)cc1	.	.	70	.
Clc1cnc2nc(-c3cccnc3)[nH]c2c1	.	.	.	.
COc1ccccc1NC1=C(N2CCOCC2)C(=O)c2ccccc2C1=O	.	.	.	.
CCOc1ccc(NC(=O)c2cc([N+](=O)[O-])ccc2N2CCOCC2)cc1	.	.	.	.
Cc1c(C(=O)O)c(O)cc2c1C(=O)c1c(O)c([C@H]3O[C@H](CO)[C@@H](O)[C@H](O)[C@H]3O)c(O)c(O)c1C2=O	90	.	.	.
Cc1onc(-c2ccccc2)c1C(=O)Nc1sc(C)c(-c2ccccc2)c1C(N)=O	.	.	.	.
Cc1ccc(C(=O)Oc2ccc(-c3nc4ccc(C)cc4s3)cc2)cc1	.	.	38.6	.
Cn1nccc1Nc1nc(NC2CC2)c2ncn(-c3ccccc3)c2n1	.	.	40.4	.
SMILES	MITF primary	GPR151 ag	TEAD-YAP block	FBW7 activator
COc1ccc(-c2nc3n(n2)C(c2ccc(OC)cc2)C(C(N)=O)=C(C)N3)cc1 (centres undefined)	.	.	.	.
CCCCOc1ccc(C(=O)N/C(=C\c2ccco2)C(=O)OC)cc1	.	.	.	.
Cn1c(Nc2nc(NCCCN3CCCC3=O)c3ncn(-c4ccccc4)c3n2)nc2ccccc21	.	.	39.4	.
Cc1cccc(-n2ncc3c(N4CCCC(C)C4)ncnc32)c1 (centres undefined)	.	.	96	.
CC(C)(C)c1ccc(C(=O)Nc2sccc2C(N)=O)cc1	.	.	68.7	.
CCOC(=O)c1c(C)oc2c(Cl)cc(NS(=O)(=O)c3ccc(OCC)cc3)cc12	.	.	56	.
O=C(N/N=C/c1cc([N+](=O)[O-])cc(Br)c1O)C1COc2ccccc2O1 (centres undefined)	.	.	.	.
Cc1nc(C)n(-c2ccc(Nc3nccc(-c4cncc5ccccc45)n3)cc2)n1	.	.	80.9	.
CCOc1cc(/C=N/Nc2nnc3c(n2)[nH]c2ccc(C)cc23)ccc1O	.	.	.	.
COc1cc(OC)cc(C(=O)N2N=C(C)CC2(O)C(F)(F)F)c1 (centres undefined)	.	.	50.0	.
Cn1c(=O)n(Cc2ccccc2)c(=O)c2c1nc(NN)n2Cc1ccccc1	.	.	.	.
Cc1ccc(N2CC(C(=O)Nc3nccs3)CC2=O)cc1C (centres undefined)	.	.	44	.
CN(c1ccccc1)S(=O)(=O)c1ccc2c(c1)oc(=O)n2C	.	.	56.3	.
Nc1ccc2oc(-c3cc(Br)ccc3Cl)nc2c1	.	.	41	.
NC(=O)c1ccccc1NC(=O)c1ccc(-c2ccccc2)cc1	.	.	.	.
N#Cc1c(NC(=O)COc2cccc3ccccc23)sc2c1CCCC2	.	.	.	2.0
CC(=O)NC1=NN(C(C)=O)C(C)(c2cccs2)S1 (centres undefined)	.	.	60	.
COCc1c(C(=O)N/N=C/c2cc(Cl)ccc2O)nnn1-c1nonc1N	.	.	61	.
N#CC1=C(N)Oc2cc3ccccc3cc2C1c1cccnc1 (centres undefined)	.	.	48	.
Nc1nnc(SCC(=O)OCC(=O)Nc2ccc(Br)cc2)s1	.	.	.	.
COc1ccc(-c2cnc(SCCNC(=O)CCCc3ccccc3)[nH]2)cc1	.	.	.	.
C=C1C(c2ccc(C)cc2)=CCc2cc(C)cc(C)c21	.	.	54	.
Cc1ccccc1-n1[nH]c(C)c(/C=N/NC(=O)C(=O)N/N=C/c2c(C)[nH]n(-c3ccccc3C)c2=O)c1=O	51.7	.	.	.
CCOc1ccc(-c2n[nH]c3c2C(c2cc(OC)ccc2OC)NC3=O)cc1 (centres undefined)	.	.	51	.
COCC[n+]1c(C)cc(/C=C2\Sc3ccccc3N2C)cc1C	.	.	76.0	.
SMILES	MITF primary	GPR151 ag	TEAD-YAP block	FBW7 activator
COc1cc(C(N)=O)ccc1OCC(C)C	.	.	.	.
c1ccc(CN2CCC(Nc3nc(Nc4ccc(-n5ccnc5)cc4)nc4c3ncn4-c3ccsc3)CC2)cc1	.	.	42.3	.
COc1ccc(OC)c(C2CC(=O)c3c([nH]c(C(=O)OC(C)C)c3C)C2)c1 (centres undefined)	.	.	50	.
O=c1c(CN2CCCCC2)coc2ccc(Cl)cc12	.	.	.	.
Cc1c(C(=O)O)oc2ccc(S(=O)(=O)N(C)Cc3ccccc3)cc12	.	.	.	.
Cc1ccc2c(c1)Oc1ccc(NC(=O)CCCl)cc1C(=O)N2	.	.	33	.
COc1ccc2c(c1)c(CC(=O)Nc1ncccc1C)c(C)n2C(=O)c1ccc(Cl)cc1	.	.	.	.
CSCc1ccc(C(=O)NC2CCCCCC2)cc1	.	.	47	.
N#Cc1ccc(NC(=O)c2cc(-c3ccc(Cl)cc3)on2)cc1	.	.	.	.
c1ccc2[nH]c(CNc3nc(Nc4ccc(-n5ccnc5)cc4)nc4c3ncn4-c3ccsc3)nc2c1	.	.	64.8	.
Fc1ccc(-c2nnc3sc(CN4CCc5ccccc5C4)cn23)cc1	.	.	.	.
CC(=O)c1c(/C=C/N(C)C)nc2nonc2c1N=CN(C)C	.	.	.	.
COCC(C)n1c(C)cc(C(=O)CSc2nnc(-c3ccc4c(c3)OCO4)o2)c1C (centres undefined)	.	.	.	.
Cc1cc(NC2CCN(Cc3ccccc3)CC2)nc(-c2cccs2)n1	.	.	.	.
COc1cc(OC)nc(Sc2ccccc2/C=N/O)n1	.	.	57	.
N#Cc1c(N)nc(SCC(=O)NCc2ccccc2)c(C#N)c1-c1ccccc1Cl	.	.	58.3	.
CCOc1ccccc1Nc1nnc(SCc2nc3ccccc3c(=O)[nH]2)s1	.	.	.	.
OCc1ccc(-c2cnc3ccc(NCc4ccc5c(c4)OCO5)nn23)cc1	.	.	58	.
O=C(NCC(=O)N1CCOC(c2ccccc2)C1)C1CCCCC1 (centres undefined)	.	.	.	.
Cc1cc2nc(-c3cccc(NC(=O)C(C)C)c3C)oc2cc1C	.	.	.	.

Assay outcomes deposited in PubChem by The Scripps Research Institute Molecular Screening Center.
